Screening data as filed in PubChem BioAssay.
This excerpt belongs to a sample that is enriched for hits.
AmpC inh no detg: qHTS Inhibitors of AmpC Beta-Lactamase (assay without detergent); P00811; AmpC nitrocefin hydrolysis, absorbance 480 nm, 0.0001% Triton; Potency, µM (series often up to 57.1 µM), inactives show at the top dose activity change, negative = inhibition, usual class: inhibitors; 0.52% of 330,000 active; AID 485341, 2010;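 note: potency is the fitted concentration of half-maximal effect; plate controls were no compound for no effect and no enzyme for full effect; nearly all actives have a fitted effect of over 20% in size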
Target sequence (P00811 whole entry, looked up): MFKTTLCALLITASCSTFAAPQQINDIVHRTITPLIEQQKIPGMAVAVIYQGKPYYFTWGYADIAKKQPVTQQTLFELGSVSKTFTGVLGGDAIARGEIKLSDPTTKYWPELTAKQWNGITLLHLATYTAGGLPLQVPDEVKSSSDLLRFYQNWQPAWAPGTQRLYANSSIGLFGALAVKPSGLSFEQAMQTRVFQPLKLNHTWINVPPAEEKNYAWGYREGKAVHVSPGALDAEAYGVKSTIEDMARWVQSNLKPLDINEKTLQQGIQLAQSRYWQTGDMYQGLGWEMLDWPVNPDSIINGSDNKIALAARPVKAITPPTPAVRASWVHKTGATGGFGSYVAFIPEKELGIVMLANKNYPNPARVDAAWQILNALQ
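20 mM phosphate pH 7.0 + 0.01% (detergent screen) or 0.0001% Triton X-100; 5.3 nM AmpC reagent; cpd preinc 15 min RT; nitrocefin (800 uM stock) to start; A480 q20 s × 4 min; Activity was normalised to no-enzyme and no-compound control wells.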
AMA1 RON2 block: qHTS for Inhibitors of AMA1-RON; Towards Development of Antimalarial Drug Lead: Primary Screen; AlphaScreen AMA1-biotinylated RON2 peptide binding; Potency, µM (series often up to 58.2 µM), for the others: top-dose activity change, negative = inhibition, hits mostly inhibitors; 0.2% of 360,000 active; AID 720542, 2013;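 note: potency is the fitted concentration of half-maximal effect; 0% = vehicle wells and -100% = peptide control; nearly all actives have a fitted effect of over 45% in size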
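AMA1 (3D7) with his tag at 25 nM final met compounds first, then biotinylated RON2 peptide at 25 nM; detection used donor plus acceptor beads, 10 µg/mL apiece, read by AlphaScreen after 30 min at room temperature.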
Shiga inhibitor: A qHTS for Small Molecule Inhibitors of Shiga Toxin; Vero cells, Shiga toxin protein synthesis inhibition reporter; inhibition, % at 38.7 µM; 9.2% of 290,000 active; AID 2315, 2010; in the data active = inhibition mostly above about 28%, no sharp cut-off; inactive = mostly below about 43%; note: 0% is about no effect
SARS PLP yeast: qHTS of Yeast-based Assay for SARS-CoV PLP; S. cerevisiae expressing SARS-CoV PLpro, growth rescue; Potency, µM (titrated, usually from 32.9 µM), without a hit: top-dose activity, positive = growth rescue, actives largely listed as activators; 0.19% of 330,000 active; AID 485353, 2010; calls by dose curve; note: potency is the fitted concentration of half-maximal effect; 0% is about no effect; nearly all actives have a fitted effect of over 55% in size
AmpC inh detg: qHTS Inhibitors of AmpC Beta-Lactamase (assay with detergent) | AmpC hydrolysis of nitrocefin, absorbance 480 nm, 0.01% Triton | 0.041% of 370,000 active | Potency, µM (titrated, usually from 114 µM), without a hit: top-dose activity change, negative = inhibition, most hits filed as inhibitors;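 note: potency is the fitted concentration of half-maximal effect; 0% = no-compound wells and -100% = no-enzyme wells; nearly all actives have a fitted effect of over 25% in size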
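20 mM phosphate pH 7.0 + 0.01% (detergent screen) or 0.0001% Triton X-100; 5.3 nM AmpC reagent; cpd preinc 15 min RT; nitrocefin (800 uM stock) to start; A480 q20 s × 4 min; Activity was normalised to no-enzyme and no-compound control wells.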
CHX counter: Cycloheximide Counterscreen for Small Molecule Inhibitors of Shiga Toxin | cell reporter, cycloheximide protein synthesis inhibition counterscreen | max response, % | 12% of 300,000 active; in the data active = max response mostly above about 13%, no sharp cut-off; inactive = mostly below about 14%; note: read at 38.3 µM for the half of the compounds with a filed dose; 0% is about no effect
* = called active by the depositor; [ ] = remark or other dose. Unless noted, calls come from the whole dose curve; as a rule, active = well fitted curve in the direction sought with a large enough effect; inconclusive = small, poorly fitted or top-dose-only effect, or another doubt; inactive = no such curve, though single readings can be large; an effect the other way counts as inactive or inconclusive.

For COc1ccc(C(=O)/C=C/Nc2c(C)n(C)n(-c3ccccc3)c2=O)c(OC)c1 the results were AmpC inh no detg -6.7%[11.4 µM], AMA1 RON2 block 45.6%, Shiga inhibitor -5.0, SARS PLP yeast -0.3%, AmpC inh detg inconclusive and CHX counter -1.9.
Cc1cc(N/C(=N/S(=O)(=O)c2cc(F)ccc2F)c2ccccc2)n(-c2ccccc2)n1 was read as AmpC inh no detg 1.3%, AMA1 RON2 block -7.1%, Shiga inhibitor 16.2, SARS PLP yeast -5.9%, AmpC inh detg 1.1% and CHX counter 14.7*.
`COc1ccc(OCc2cc(C(=O)N(C)CC3CCCCO3)no2)c(Cl)c1` (centres undefined) gave AmpC inh no detg 57.1%, AMA1 RON2 block 9.1%, Shiga inhibitor 78.6*, SARS PLP yeast -2.4%, AmpC inh detg inconclusive and CHX counter 48.3*.
Cc1ccc(-c2cc(-c3ccccc3)nc(NN)n2)cc1 was read as AmpC inh no detg -39.1%, AMA1 RON2 block 15.7%, Shiga inhibitor -2.8, SARS PLP yeast -8.5%, AmpC inh detg inconclusive and CHX counter -1.9.
For CC(=O)c1cnc2c(-c3ccccc3)cnn2c1C the results were AmpC inh no detg -11.3%, AMA1 RON2 block 6.1%, Shiga inhibitor 27.3, SARS PLP yeast 6.3%, AmpC inh detg -0.1% and CHX counter 18.5*.
`O=C(O)c1ccc(-c2cccc([N+](=O)[O-])c2)o1` gave AmpC inh no detg -10.7%, AMA1 RON2 block -16.9%, Shiga inhibitor 21.8, SARS PLP yeast 3.5%, AmpC inh detg -3.1% and CHX counter 5.2.
Screening CCOc1cc(/C=C2\SC(=S)N(NS(=O)(=O)c3ccccc3)C2=O)ccc1O returned AmpC inh no detg -37.5%, AMA1 RON2 block -10.0%, Shiga inhibitor -5.2, SARS PLP yeast -1.6%, AmpC inh detg 4.5% and CHX counter -6.0.
`Cc1ccc(CN=c2c([N+](=O)[O-])nn(-c3cccc(C)c3)n2O)cc1` gave AmpC inh no detg -29.6%, AMA1 RON2 block inconclusive, Shiga inhibitor 26.2, SARS PLP yeast 0.6%, AmpC inh detg -4.7% and CHX counter 25.1*.
Screening Cc1cccc(OCC(=O)NNC(=O)c2cc(S(=O)(=O)N(C)C)ccc2N2CCCC2)c1 returned AmpC inh no detg -22.7%, AMA1 RON2 block 124.0%, SARS PLP yeast -3.9% and AmpC inh detg -4.6%.
O=C(N/N=C/c1c(O)ccc2ccccc12)c1cccc(C(F)(F)F)c1 was read as AmpC inh no detg -43.0%, AMA1 RON2 block 27.9%, Shiga inhibitor -10.8, SARS PLP yeast 3.98µM*, AmpC inh detg -9.0% and CHX counter -4.8.
Screening O=C(Cc1ccccc1)Nc1nnc(-c2cccs2)s1 returned AmpC inh no detg -27.4%, AMA1 RON2 block 25.8%, Shiga inhibitor 40.4, SARS PLP yeast 4.9%, AmpC inh detg inconclusive and CHX counter 25.5*.
Screening Cc1ccc(NC2CCCN(C(=O)CCCN3CCCCC3=O)C2)cc1C (centres undefined) returned AmpC inh no detg 78.3%, AMA1 RON2 block -7.7%, Shiga inhibitor 21.3, SARS PLP yeast -3.5%, AmpC inh detg -9.3% and CHX counter 13.1*.
`O=C(N/N=C/c1ccco1)c1ccc(OCc2ccccc2)cc1` gave AmpC inh no detg -30.3%, AMA1 RON2 block 16.9%, Shiga inhibitor 0.8, SARS PLP yeast -0.3%, AmpC inh detg -0.8% and CHX counter 11.1*.
Screening Oc1cc(O)cc(/C=C/c2ccc(O)cc2O)c1 returned AmpC inh no detg -14.2%, AMA1 RON2 block 14.0%, SARS PLP yeast 7.0% and AmpC inh detg 4.9%.
Screening Cc1nnc(SCc2nc3ccccc3s2)n1N returned AmpC inh no detg -33.1%, AMA1 RON2 block 15.4%, Shiga inhibitor 76.1*, SARS PLP yeast 1.3%, AmpC inh detg 5.5% and CHX counter 43.7*.
Screening CC(=O)Nc1ccc(NC(=O)C2(C)CC2(Cl)Cl)cc1 (centres undefined) returned AmpC inh no detg -17.7%, AMA1 RON2 block 1.2%, Shiga inhibitor -4.6, SARS PLP yeast 1.3%, AmpC inh detg -7.9% and CHX counter -1.2.
Screening COc1ccc(/C=N/OCC(=O)Nc2nc3ccccc3s2)cc1 returned AmpC inh no detg -15.7%, AMA1 RON2 block 5.8%, Shiga inhibitor active, SARS PLP yeast -36.9%, AmpC inh detg -8.2% and CHX counter 34.1*.
For O=C(N/N=C/c1ccc(Br)s1)c1cccs1 the results were AmpC inh no detg -28.7%, AMA1 RON2 block 4.4%, Shiga inhibitor 79.6*, SARS PLP yeast -1.5%, AmpC inh detg -5.1% and CHX counter 48.4*.
Screening Cc1cccc(C)c1NC(=O)CSc1nnc(-c2cnccn2)n1C returned AmpC inh no detg -10.0%, AMA1 RON2 block -5.5%, Shiga inhibitor -3.7, SARS PLP yeast -1.2%, AmpC inh detg 2.7% and CHX counter -2.4.
`O=C(O)/C=C1\NC(=O)c2ccccc21` gave AmpC inh no detg -11.6%, AMA1 RON2 block -1.8%, Shiga inhibitor -10.0, SARS PLP yeast inconclusive, AmpC inh detg -9.3% and CHX counter -1.3.
CCCNC(=O)c1nnsc1Sc1ccc(Cl)cc1 was read as AmpC inh no detg -52.7%, AMA1 RON2 block 3.6%, Shiga inhibitor 87.2*, SARS PLP yeast 4.3%, AmpC inh detg 0.3% and CHX counter 23.5*.
COc1ccc(C)cc1-n1nc2ccccc2n1 was read as AmpC inh no detg -4.5%, AMA1 RON2 block 0.1%, Shiga inhibitor 54.0, SARS PLP yeast -1.3%, AmpC inh detg 0.5% and CHX counter 25.9*.
Screening CCCCNc1c(-c2cccc(-c3ccc(OC)cc3)c2)nc2ccc(C)cn12 returned AmpC inh no detg -2.5%, AMA1 RON2 block -7.8%, SARS PLP yeast 0.1% and AmpC inh detg -4.9%.
For CN(CC(=O)Nc1ccc2c(c1)OCCO2)S(=O)(=O)c1ccc(Br)s1 the results were AmpC inh no detg -20.4%, AMA1 RON2 block -2.6%, Shiga inhibitor 3.1, SARS PLP yeast 8.3%, AmpC inh detg 2.3% and CHX counter 24.7*.
Screening O=C(N/N=C/c1ccc(Br)s1)Nc1ccccc1 returned AmpC inh no detg -13.2%, AMA1 RON2 block -25.5%, Shiga inhibitor 53.1, SARS PLP yeast -1.4%, AmpC inh detg 1.3% and CHX counter 45.7*.
CC(N=Cc1c(O)n(C2CC2)c(=S)[nH]c1=O)c1ccccc1 (centres undefined) was read as AmpC inh no detg -25.3%, AMA1 RON2 block 2.1%, Shiga inhibitor -4.9, SARS PLP yeast 0.4%, AmpC inh detg -6.8% and CHX counter -1.6.
`COc1cc2ccccc2cc1C(=O)Nc1ccc(Cc2ccncc2)cc1` gave AmpC inh no detg 29.8%, AMA1 RON2 block -10.0%, Shiga inhibitor 60.5, SARS PLP yeast -37.7%, AmpC inh detg -12.0% and CHX counter 28.1.
